Records with an inconclusive call do not appear. A number with no mark means an inactive call. Active and inactive are the calls of the source. Calls follow the shape of the dose curve; as a rule, active = well fitted inhibition curve with a large enough effect; inconclusive = small, poorly fitted or top-dose-only effect; inactive = no such curve, though single readings can be large or run the other way. Residues, ends and D or L forms follow the SMILES beside them. *: point of attachment. Cbz = O=C(OCc1ccccc1)*
Potency is read from the fitted curve at half-maximal effect.

The test can be described thus: NS1 protein of Zika virus - qHTS assay to identify small molecule inhibitors in human HEK 293 cells (AID 1347053). Also: nearly all actives have a fitted effect of over 55% in size.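 As to activity change, negative = inhibition: plate controls were infected untreated cells for no effect and uninfected cells for full effect.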 Particulars: HEK293 ZIKV MR766 infection, NS1 TR-FRET, 24 h; series mostly up to 46.1 µM; activity change, negative = inhibition: at the top concentration. The source says:
National Center for Advancing Translational Sciences [NCATS]
Johns Hopkins University School of Medicine
The non-structural 1 (NS1) protein of zika virus is known to associate with the viral replication complex. This cell-based TR-FRET ZIKV NS-1 assay measures the increased NS-1 protein in human HEK 293 cells after a 24-hour Zika virus infection by a TR-FRET assay readout. A decrease in the Time-resolved fluorescence energy transfer (TR-FRET) signal in this assay by small molecule treatment indicates an inhibitory effect of the small molecule on the expression of Zika virus NS1 correlating with Zika virus replication.
HEK 293 cells were cultured in EMEM (ATCC, Cat. # 30-2003) medium with 10% fetal bovine serum (GE healthcare Life Sciences, Cat. # SH30071.03), and 1% Pen/Strep (Gibco, Cat. # 15140-122). Cells were seeded in the assay plate and incubated at 37 C with 5% CO2 for 20 hours. Compounds were added to cells and incubated for one hour before addition of ZIKV MR766 strain solution to cells (MOI = 0.5). After an incubation at 37 C for 24 hours, the reagent mixture of TR-FRET ZIKV NS1 assay using two anti-ZIKV NS1 antibodies was added to assay plates. The TR-FRET signals in assay plates were measured using an Envision plate reader (PerkinElmer). Data were normalized by using the cell-containing wells without ZIKV as a negative control (0% NS-1) and wells containing ZIKV infected cells as a positive control (100% NS-1 level).
A general note: qHTS replaces the single test concentration by a dilution series.
Take `c1ccc(C(NCCNC(c2ccccc2)c2ccccc2)c2ccccc2)cc1`: the “activity change, negative = inhibition” value was -10.6%.

On to `CCC1(O)CC2CN(CCc3c([nH]c4ccccc34)[C@@](C(=O)OC)(c3cc4c(cc3OC)N(C=O)C3[C@]45CCN4CC=C[C@@](CC)([C@@H](OC(C)=O)[C@]3(O)C(=O)OC)[C@H]45)C2)C1` (stereo not given in full), for which the “activity change, negative = inhibition” value is 7.28%.

On to `CC1CNCCN1S(=O)(=O)c1cccc2cnccc12` (stereo not given), for which the “activity change, negative = inhibition” value is -2.29%.

As to `Nc1nc2c(nc(Br)n2C2OC3COP(=O)(O)O[C@@H]3C2O)c(=O)[nH]1` (stereo not given in full), the “activity change, negative = inhibition” value is -6.27%.

With `N=C(N)c1ccccc1`, the “activity change, negative = inhibition” value was 0.621%.

As to `CCN1C(=O)C=CC1=O`, the “activity change, negative = inhibition” value is -20.5%.

On to `O=c1[nH]c2cc(Cl)ccc2c(O)c1-c1ccc(Oc2ccccc2)cc1`, for which the “activity change, negative = inhibition” value was 6.19%.

In the case of `CCCCCCC/C=C\CCCCCCCCC(=O)O`, the “activity change, negative = inhibition” value was -19.5%.

Consider `N[C@H]1CONC1=O`, for which the “activity change, negative = inhibition” value was -6.11%.

In the case of `CNc1ncnc2c1ncn2[C@H]1C[C@H](OP(=O)(O)O)[C@@H](COP(=O)(O)O)O1`, the “activity change, negative = inhibition” value is -16.4%.

For `NC[C@@H]1O[C@H](c2ccccc2)Cc2c1ccc(O)c2O`, the “activity change, negative = inhibition” value is 8.47%.

As to `CCSC(=N)N`, the “activity change, negative = inhibition” value is -3.88%.

As to `N[C@H](C(=O)O)c1cc(O)cc(O)c1`, the “activity change, negative = inhibition” value was -9.23%.

On to `COc1cc(N)c(Cl)cc1C(=O)OCCN1CCCCC1`, for which the “activity change, negative = inhibition” value is -3.62%.

Take `Cc1cccc(C(=O)NCN2CCN(c3ccccc3C#N)CC2)c1`: the “activity change, negative = inhibition” value was -1.4%.

As for `NC(=O)CC[C@H](N)C(=O)O`, the “activity change, negative = inhibition” value is 13.3%.

`Nc1ccc(N2C(=O)c3ccccc3C2=O)c(Cl)c1`: the “activity change, negative = inhibition” value is -5.12%.

Turning to `CC(C)[C@H](NC(=O)OCc1ccccc1)C(=O)N[C@H](C=O)Cc1ccccc1` (Cbz-Val-Phe-aldehyde), the “activity change, negative = inhibition” value was 2.87%.

For `O=C(OCCN1CCOCC1)C1(c2ccccc2)CCCCC1`, the “activity change, negative = inhibition” value is -18.2%.

Regarding `CC(C)(C)c1cc(/C=C(\C#N)C(N)=S)cc(C(C)(C)C)c1O`, the “activity change, negative = inhibition” value is 36.2%.

Consider `S=C(S)N1CCCC1`, for which the Potency is 7.94 µM (active).

With `CNCCc1cnc(CCC(c2ccccc2)c2ccccc2)[nH]1`, the “activity change, negative = inhibition” value was 0.28%.

In the case of `CO/N=C(\C(=O)N[C@@H]1C(=O)N2C(C(=O)O)=C(CSc3nc(=O)c(O)nn3C)CSC12)c1csc(N)n1` (stereo not given in full), the “activity change, negative = inhibition” value is -2.11%.

For the compound `Fc1ccc(CN(C2=NCCN2)c2c(Cl)cccc2Cl)cc1`, the “activity change, negative = inhibition” value is 0.588%.

`O=C(O)c1cc(=O)cc(C(=O)O)[nH]1`: the “activity change, negative = inhibition” value was -6.51%.

For `CSC(N)=NCCC[C@H](N)C(=O)O`, the “activity change, negative = inhibition” value is -22.2%.

Regarding `NC1CCN(O)C1=O` (stereo not given), the “activity change, negative = inhibition” value was -13.5%.

Turning to `C[C@@]1(C2CCCC2)Cc2cc(OCC(=O)O)c(Cl)c(Cl)c2C1=O`, the “activity change, negative = inhibition” value is 5.15%.

Consider `NC(=O)c1cc[n+](CC2=C(C(=O)O)N3C(=O)[C@@H](NC(=O)[C@@H](c4ccccc4)S(=O)(=O)[O-])[C@H]3SC2)cc1`, for which the “activity change, negative = inhibition” value was -19.1%.

Regarding `C=CCN1CCc2c(cc(O)c(O)c2Cl)C(c2ccccc2)C1` (stereo not given), the “activity change, negative = inhibition” value is 0.173%.

Regarding `NCCCCN=C(N)N`, the “activity change, negative = inhibition” value is -3.81%.

`COC(=O)[C@H](NC(=O)c1cc(-c2ccccc2)nc2ccccc12)c1ccccc1`: the “activity change, negative = inhibition” value is 5.5%.

As to `COc1ccc2c(c1)c(CC(=O)O)c(C)n2Cc1ccc(Cl)cc1`, the “activity change, negative = inhibition” value is -4.24%.

As for `O=C(O)c1cc2cc(F)ccc2[nH]1`, the “activity change, negative = inhibition” value is 6.05%.

Turning to `N=C(N)SCCN`, the “activity change, negative = inhibition” value is 0.495%.

Consider `Cn1cc(C(F)(F)F)nc1-c1ccc(OCC(O)CNCCOc2ccc(O)c(C(N)=O)c2)cc1` (stereo not given), for which the “activity change, negative = inhibition” value is -0.311%.

In the case of `N[C@@H](Cc1ccc(O)c(I)c1)C(=O)O`, the “activity change, negative = inhibition” value is 11.8%.

In the case of `C=CC[C@H](N)C(=O)O`, the “activity change, negative = inhibition” value was 9.88%.

`CN1CCc2cc(Cl)c(O)cc2[C@@H](c2ccccc2)C1`: the “activity change, negative = inhibition” value was -1.35%.

Consider `Cc1cccc(C2CN(C)CCc3c2cc(O)c(O)c3Cl)c1` (stereo not given), for which the “activity change, negative = inhibition” value was 9.72%.
